This note sets out measurements from PubChem BioAssay AID1851 (National Center for Advancing Translational Sciences (NCATS), 2009).

SMILES strings stand for the structures. Several values for one entry are separate records, joined by “and”; a condition that tells them apart may be missing. Identical values can stand only once. In all, about 16,000 compounds went through this assay and about 2,600 (16%) were called active. Not shown: some 20% with an inconclusive outcome. Calls follow the shape of the dose curve; as a rule, active = well fitted curve in the direction sought with a large enough effect; inconclusive = small, poorly fitted or top-dose-only effect, or effect the other way; inactive = no such curve, though single readings can be large or run the other way. The list is a sample of the results.
% is scaled to controls: 0 for no effect and ±100 for the full control effect.

In the test the target is Cytochrome P450 2D6 (Homo sapiens) (UniProt P10635). In words: Cytochrome panel assay with activity outcomes. The settings on record: recombinant CYP, pro-luciferin dealkylation, luminescence, p450-cyp2d6; series mostly up to 57.1 µM; activity, negative = inhibition: at the top concentration.
Cytochrome P450 2D6 (Homo sapiens), sequence (P10635 whole entry, looked up): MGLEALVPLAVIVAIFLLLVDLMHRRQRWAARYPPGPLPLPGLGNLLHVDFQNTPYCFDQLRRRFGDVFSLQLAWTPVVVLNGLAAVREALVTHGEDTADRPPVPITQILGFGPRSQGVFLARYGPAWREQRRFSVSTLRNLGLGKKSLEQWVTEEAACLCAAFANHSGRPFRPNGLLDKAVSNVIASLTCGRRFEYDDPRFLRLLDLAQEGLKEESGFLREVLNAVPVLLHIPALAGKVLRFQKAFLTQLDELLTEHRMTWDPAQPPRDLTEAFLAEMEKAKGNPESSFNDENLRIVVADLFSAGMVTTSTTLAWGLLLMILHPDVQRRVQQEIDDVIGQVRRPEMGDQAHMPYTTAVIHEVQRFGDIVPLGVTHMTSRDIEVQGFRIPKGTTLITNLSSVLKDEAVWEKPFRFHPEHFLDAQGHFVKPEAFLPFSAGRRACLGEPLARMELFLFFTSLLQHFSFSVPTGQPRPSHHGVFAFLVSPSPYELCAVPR
For the molecule `CNc1ncnc2c1ncn2[C@@H]1O[C@@H](CO)[C@H](O)[C@@H]1O`, the “activity, negative = inhibition” value was 4.16% (inactive).

Consider `Cc1ccccc1NC1=C(C(=O)c2ccccc2)N(C)S(=O)(=O)c2ccccc21`, for which the “activity, negative = inhibition” value is -1.01% (inactive).

In the case of `CS(=O)(=O)c1cnc2c(-c3ccc(F)cc3)cnn2c1N`, the “activity, negative = inhibition” value was 0.896% (inactive).

What is called AC50 is the concentration giving half of the maximal activity seen.

As to `CCC(C)Nc1c([N+](=O)[O-])cc(C)cc1[N+](=O)[O-]` (stereo not given), the “activity, negative = inhibition” value was -14.5% (inactive). For the molecule `C[C@H]1CC[C@H]2C(=O)N[C@H](Cc3ccccc3)C(=O)N2[C@@H]1c1ccccc1`, the activity, negative = inhibition is -17.6% [at 11.4 µM] (inactive).

`COC(=O)[C@@]1(Cc2ccc(OC)cc2)[C@@H]2C(=CC(=O)[C@H]2CC(=O)C(=O)N2CCCC2)CN1C(=O)c1ccccc1`: the “activity, negative = inhibition” value is -5.71% (inactive).

Take `O=C1C[C@@H](O)[C@@H](O)[C@H]2[C@@H]3C(=O)N(c4cccc(Oc5ccccc5)c4)C(=O)[C@@H]3CC[C@H]12`: the activity, negative = inhibition was -10.1% [at 11.4 µM] (inactive) and -0.87% [at 11.4 µM] (inactive).

Take `CCCSc1nnc(CSc2nc3nc(C)cc(C)n3n2)o1`: the “activity, negative = inhibition” value is -9.07% (inactive).

`CCSc1nnc2n(N)c(=O)c3ccccc3n12`: the “activity, negative = inhibition” value is -7.64% (inactive).

Consider `COc1ccc(C2(CNC(=O)/C=C/c3ccco3)CCCC2)cc1OC`, for which the “activity, negative = inhibition” value is -19.2% (inactive).

On to `CCN(CC)CCn1c(=S)[nH]c2cc3c(cc2c1=O)OCO3`, for which the AC50 was 0.631 µM (active).

With `Cc1cccnc1NC(=O)C12CCC(C)(C(=O)O1)C2(C)C` (stereo not given), the “activity, negative = inhibition” value is 6.8% (inactive).

On to `O=c1oc2cc(N=Cc3ccc4c(c3)OCO4)ccc2c2ccccc12`, for which the activity, negative = inhibition was 4.96% [at 11.4 µM] (inactive).

As for `Cc1ccc(C(=O)COC(=O)c2ccc3c(c2)C(=O)N(c2cccc4ncccc24)C3=O)cc1C`, the “activity, negative = inhibition” value is 7.13% (inactive).

Take `CCOC(=O)N/N=C1/C[C@@H](O)[C@@H](O)[C@@H]2[C@@H]3C(=O)N(C4CCCCC4)C(=O)[C@H]3CC[C@H]12`: the activity, negative = inhibition is -11.9% [at 11.4 µM] (inactive).

As for `COC(=O)N1CCC2(CCCN(Cc3ccccc3)C2)CC1`, the AC50 is 10 µM (active).

Turning to `Cc1ccc(NC(=S)N2CCN(CCN3C(=O)c4cccc5cccc(c45)C3=O)CC2)cc1`, the “activity, negative = inhibition” value is -15.8% (inactive).

Turning to `Cn1c(=O)c2c(ncn2CN2CCN(Cn3cnc4c3c(=O)n(C)c(=O)n4C)CC2)n(C)c1=O`, the “activity, negative = inhibition” value was -3.86% [at 11.4 µM] (inactive).

For the molecule `O=c1c(-c2cccc(F)c2)nc2cncnc2n1-c1ccccc1`, the “activity, negative = inhibition” value is -9.29% (inactive).

As for `COc1ccc2c(c1)OC1=C(C(=O)CCC1)C2C1=C(O)CCCC1=O` (stereo not given), the “activity, negative = inhibition” value was -11.1% (inactive).

As to `CCCCC(=O)Nc1sc2c(c1C(=O)OCC)CCC(C=O)=C2Cl`, the “activity, negative = inhibition” value is -29.2% (inactive).

On to `CC(C)n1c(=O)c2c(O)cc(=O)oc2c2ccccc21`, for which the “activity, negative = inhibition” value is -10.6% (inactive).

Regarding `O=C(COc1ccc(Br)cc1)N1CCC(c2ccccc2)C1` (stereo not given), the AC50 was 17.8 µM (active).

In the case of `C/C(=N/Nc1ccc2ccccc2n1)c1ccccc1O`, the AC50 is 0.794 µM (active).

For `C[C@@](N)(C(=O)O)c1ccc(S(=O)(=O)O)cc1`, the “activity, negative = inhibition” value was -0.825% (inactive).

Regarding `Cc1cc(C)cc(N(C(=O)C2CCCC2)C2C=CS(=O)(=O)C2)c1` (stereo not given), the “activity, negative = inhibition” value was -12.9% (inactive).

Consider `O=C(O)c1cc(-c2ccc(-c3ccccc3)cc2)nc2cc3ccccc3cc12`, for which the activity, negative = inhibition was -10.7% [at 11.4 µM] (inactive).

For `Cc1cc(=Nc2ccc3c(c2)c(N)cc(C)[n+]3C)nc(N)n1C`, the activity, negative = inhibition is 2.81% [at 11.4 µM] (inactive).

In the case of `CCC1NC(=S)N(C2CCCCC2)C1=O` (stereo not given), the “activity, negative = inhibition” value was 1.35% (inactive).

Take `O=C(O)C/C(=C\c1ccco1)C(=O)O`: the activity, negative = inhibition was 1.84% [at 11.4 µM] (inactive).

Take `CNc1cnn(-c2ccccc2)c(=O)c1Cl`: the “activity, negative = inhibition” value is -1.86% (inactive).

On to `Cc1ncc2c(c1O)COP(=O)(O)OC2`, for which the concentration at half-maximal activity (AC50) is 1 µM (active).

Turning to `O=c1c2c(-c3cccs3)csc2[nH]c(=S)n1-c1ccccc1`, the “activity, negative = inhibition” value was -9.42% (inactive).

For the molecule `COc1ccc(C(=O)NNC(=S)NC(=O)c2ccco2)cc1`, the “activity, negative = inhibition” value is 23.2% (inactive).

With `COc1ccc(-n2c(=O)c(C)nc3cnc(Oc4ccccc4)nc32)cc1`, the “activity, negative = inhibition” value is -18.4% (inactive).

On to `O=C1c2ccccc2-c2ccc(NC(=O)[C@H]3CCCC[C@@H]3C(=O)O)cc21`, for which the activity, negative = inhibition is -8.68% [at 11.4 µM] (inactive).

Consider `CN1CCN(C(=O)c2ccc(COc3ccc(C(C)(C)C)cc3)o2)CC1`, for which the AC50 is 4.47 µM (active).

Consider `COc1ccc(C(C)(C)C)cc1NC(=O)c1cncc(Br)c1`, for which the “activity, negative = inhibition” value was 9.49% (inactive).

On to `CC(C)C[C@H](NC(=O)N1CCCCCC1)C(=O)N[C@H](Cc1cn(C)c2ccccc12)C(=O)N[C@H](Cc1ccccn1)C(=O)O`, for which the “activity, negative = inhibition” value is -13.8% (inactive).

On to `CN1CCN(c2nc(-c3cccnc3)nc3ccccc23)CC1`, for which the AC50 is 10 µM (active).

In the case of `CCOc1ccc(-c2nnn(CC(=O)Nc3cc(OC)ccc3OC)n2)cc1OCC`, the “activity, negative = inhibition” value is -15.6% (inactive).

In the case of `O=c1[nH]c2cc(Cl)ccc2c(O)c1-c1cccc(Oc2ccccc2)c1`, the AC50 was 6.31 µM (active).

Take `CC(c1ccccc1C(O)c1ccccc1)N(C)C` (stereo not given): the “activity, negative = inhibition” value was -28.5% (inactive).

For `CCCC[C@@H]1C[C@H]1C(NC(=O)c1ccc(-c2ccccc2)cc1)c1ccc(-c2ccccc2)cc1` (stereo not given in full), the “activity, negative = inhibition” value is 5.8% (inactive).

`CO[C@H]1COC(=O)C/C=C\[C@H](C)[C@@H](OC)COC(=O)[C@H](Cc2ccccc2)NC(=O)C/C=C\[C@@H]1C`: the activity, negative = inhibition is -13.7% [at 11.4 µM] (inactive).
